# The source made the active and inactive calls. The calls were made as follows, unless noted: active = hit-call score of the fitted dose curve at least 0.9, where 1 is the maximum; inactive = score below 0.9.
# Columns and labels:
# SERPINA7 (gene 6906) = experiment: CCTE_GLTED_hTBG: CCTE's human Thyroxine-binding Globulin (TBG) Inhibition Assay, Great Lakes Toxicology and Ecology Division (GLTED) Lab (AID 2284343; active = hit-call score of the fitted dose curve at least 0.9, where 1 is the maximum;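 also: active chemicals lower fluorescence versus DMSO baseline by displacing probe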)
# Summary of the method: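 Human TBG incubated 2 h with test chemical; displacement of ANSA probe read by fluorescence, 380 nm excitation/475 nm emission. Loss of signal relative to DMSO.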
# [1] = test system: SRY-box transcription factor 17 (SOX17) Protein Expression, Deisenroth Lab, SOX17 (gene 64321); experiment: CCTE_Deisenroth_DEVTOX-GLR_legacy_Sox17: (Legacy) CCTE's DevTox GLR-Endo Assay Evaluation of SRY-box transcription factor 17 (SOX17) Protein Expression, Deisenroth Lab (AID 2284341); settings: actives raise or lower the signal
# Summary of the method: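 RUES2-GLR human pluripotent cells differentiated toward endoderm for 48 h, dosed twice at 24 h intervals (1 nM–200 uM, 10 points). Imaging gives % SOX17+ cells (intensity >5x BMAD above pluripotent control median); bidirectional fit versus 0.2% DMSO.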
# [2] = test system: SRY-box transcription factor 2 (SOX2) Protein Expression, Deisenroth Lab, SOX2 (gene 6657); experiment: CCTE_Deisenroth_DEVTOX-GLR_legacy_Sox2: (Legacy) CCTE's DevTox GLR-Endo Assay Evaluation of SRY-box transcription factor 2 (SOX2) Protein Expression, Deisenroth Lab (AID 2284346)
# Summary of the method: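 hPSC RUES2-GLR, 384-well; 24 h seed → 48 h endoderm differentiation, 2 doses q24h, 1 nM–200 uM. Fix, nuclear dye, 5 fields/well. Sox2+ cells/cell count; cell positive if >5x BMAD over endoderm ctrl; gain direction vs DMSO.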
# [3] = test system: SRY-box transcription factor 17 (SOX17) Protein Expression, Deisenroth Lab, SOX17 (gene 64321); experiment: CCTE_Deisenroth_DEVTOX-GLR_Endo_SOX17: CCTE's DevTox GLR-Endo Assay Evaluation of SRY-box transcription factor 17 (SOX17) Protein Expression, Deisenroth Lab (AID 2284413)
# Summary of the method: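 Seed RUES2-GLR cells 24 h; start endoderm differentiation; dose at 0 and 24 h (1 nM - 200 uM, 10 points); fix at 48 h, stain nuclei, image 5 fields/well; compute SOX17+/total cells vs 0.2% DMSO.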
structure (smiles),measurement,setting,value
Oc1ccc2c(c1)-c1ccccc1C2,AC50,SERPINA7 (gene 6906),19.4 µM (active)
O=C1CCC(N2C(=O)c3ccccc3C2=O)C(=O)N1 (stereo not drawn),AC50,[1],1.44 µM (active)
same,outcome,[2],inactive
same,AC50,[3],1.56 µM (active)
NC(=O)NO,outcome,[1],inactive
same,outcome,[2],inactive
same,outcome,[3],inactive
O=C(O)c1cccc(Oc2ccccc2)c1,AC50,SERPINA7 (gene 6906),19.2 µM (active)
